# Reference: the supplement of paper PMC5499739
# The full ranking holds about 16,000 sequences; the median of “Z-score” is about -0.37, and the highest 2% start at about 3.2. Shown is part of a subset that was picked to be rich in the highest values.
# Test system: RBM10 RRM1-ZnF (GST-tagged construct)
# Experiment: RNAcompete 7-mer binding Z-score; higher = stronger binding preference
# In short: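 Each heptamer motif was given a one-sided Z-score for enrichment across the probes that contained it. GST-tagged RBM10 constructs (20 pmol) were combined with 1.5 nmol of a designed pool of 241 399 RNAs of up to 41 nt, transcribed from microarray-derived DNA templates. Binding took place in 1 ml Hepes pH 7.8 buffer containing KCl, NaCl, glycerol, DTT, BSA and glutathione Sepharose beads for 30 min at 4°C. After four 2-min washes at 4°C, bound RNA was identified by microarray hybridisation.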
row,Sequence,RNAcompete 7-mer binding Z-score
1,GUGGAAG,3.83
2,GGCCUGC,-0.428
3,CUGCGCU,-0.633
4,GGGGGUU,3.67
5,GGAGCGA,2.71
6,AGGAGAU,1.41
7,CGAGGUU,0.846
8,CCAAUCU,-0.802
9,CCCCCAU,-0.448
10,CGCGCCA,-0.337
11,UUGGUUG,0.917
12,AGAAGCU,-0.48
13,AAUAGGC,0.192
14,CGGUGAA,0.595
15,UGUAGGA,1.7
16,CACCCUC,-0.578
17,UGAAUGG,2.5
18,UGGGAUA,3.05
19,AAUGGUA,2.63
20,GACUCUA,-0.642
21,AGGGGCA,2.47
22,CGAAGGA,1.62
23,CCACUCU,-0.711
24,CGGAGAA,1.36
25,ACUCUAA,-0.685
26,GAGGGUG,3.75

row,Sequence,RNAcompete 7-mer binding Z-score
1,GUGUUAA,-0.0447
2,GGAAAAG,3.24
3,AAGGAUG,4.14
4,CUGGGGA,1.76
5,UUAUACA,-0.542
6,GAUGGGG,4.43
7,GUGGAAA,2.63
8,UUGGGUG,3.83
9,CGGAAGC,0.283
10,ACUAGUG,0.0983
11,GAGGAGG,2.97
12,GAGGGAG,3.2
13,GGGGGUA,3.99
14,GUGAGGG,3.75
15,GAGGAAG,3.26
16,UGGGGGG,4.02
17,GGUAGGU,3.31
18,GGAGUGG,4.84
19,GGAUGGA,4.23
20,CAAUGGA,1.1
21,UAUGGCG,0.537
22,CGGUUGG,2.56
23,GCAUUCU,-0.785
24,AGUAGGC,0.975
25,AGUCCCA,-0.714
26,ACAUCGA,-0.48

row,Sequence,RNAcompete 7-mer binding Z-score
1,UGGAUAG,2.48
2,UUUUCUU,-0.772
3,AACGGGG,3.45
4,AGAAGGG,3.86
5,AUGGAAC,1.99
6,GGGGAUC,2.29
7,GGGUAGU,3.11
8,CUGGAGA,0.501
9,CGGGUGC,1.85
10,GGAAGGA,4.79
11,UGGGGAC,3.17
12,UGAGGGG,3.64
13,AGGUGGA,3.15
14,UUGGUCA,0.0788
15,CUGAGGG,1.81
16,AAGGUAA,2.97
17,GCCGCGA,-0.422
18,AAUUCAG,-0.496
19,CCCCAAA,-0.6
20,CGUGGAA,1.19
21,UUCCCGC,-0.759
22,GGACUAU,0.000789
23,CUGGGGG,2.28
24,CGAACGA,-0.123
25,GGGGUUA,3.21
26,GUAUGGG,4.25

row,Sequence,RNAcompete 7-mer binding Z-score
1,UAGGGCU,1.42
2,CGUAGGG,1.94
3,UCGGGAG,1.12
4,UUUCUUA,-0.727
5,CUGGAUC,-0.311
6,AGAUAUC,-0.688
7,GGUAGGC,1.92
8,AACGGCA,0.42
9,CAGCAAC,-0.539
10,GGGGUGU,4.3
11,GAUAUGC,-0.0577
12,AUUCAAA,-0.662
13,GAGGGGA,3.62
14,UGUUCUC,-0.746
15,GCGGGGA,3.67
16,AUAAAGU,-0.155
17,UGUGUCG,0.043
18,UUUCGUA,-0.779
19,GAGGGGG,2.9
20,AGUGUCC,-0.604
21,GCGAGGG,3.54
22,CGACGGG,1.62
23,AAGGGAU,3.65
24,GGGGUCA,2.86
25,AAACGGU,1.16
26,ACGUCAU,-0.513

row,Sequence,RNAcompete 7-mer binding Z-score
1,AGGGUCG,1.41
2,CGGGGGU,3.46
3,GAGGCAC,0.628
4,UGAAUAG,0.387
5,UAGCGGC,-0.132
6,GGUGAGA,2.57
7,GGGGUGC,2.92
8,GGUGGAU,2.75
9,GGCGGGC,2.11
10,AUGUCCG,-0.626
11,UGGAAGG,4.12
12,CGGGUGA,2.66
13,AAUGGAG,3.43
14,CCGCACC,-0.509
15,GUGGGAG,4.08
16,GGGAAUG,3.93
17,ACAUCCC,-0.587
18,AAAGGGG,4.5
19,GUGGGGG,4.47
20,GAUAGGG,4.05
21,UGCCUCC,-0.506
22,GCAUGGC,0.176
23,GUAGGUA,2.15
24,CGAUUGG,0.949
25,GCGGUGU,1.1
26,GGGGGGC,2.37

row,Sequence,RNAcompete 7-mer binding Z-score
1,AAGGGUA,4.59
2,ACGAGGU,0.959
3,GGUUUGG,3.62
4,GAGUUAA,0.29
5,AAUGGUU,2.44
6,AAGGUGU,2.55
7,UAUGCCC,-0.6
8,AGCGGAU,3.22
9,AGUCUAC,-0.584
10,GUACUGA,0.0138
11,AGGAACC,-0.139
12,ACAUGGA,1.7
13,GAUCCUC,-0.883
14,CUGUUAA,-0.779
15,AGGGGUA,3.69
16,CUGGGAU,1.11
17,GGGCGAC,1.81
18,AAACCAG,-0.324
19,CGUUGAG,-0.0512
20,UGGUUAG,2.24
21,UGGGGGU,3.87
22,GCGUAGC,-0.0155
23,CCGACGC,-0.477
24,ACACGGC,-0.191
25,UAAAGGG,2.85
26,AGGGCGG,2.1

row,Sequence,RNAcompete 7-mer binding Z-score
1,CCGGGGA,1.27
2,GAGACCA,-0.126
3,AUUGGUG,2.27
4,GCGAAAA,0.0528
5,CCCUGUG,-0.327
6,UGGCUAG,0.391
7,CAUUUAC,-0.85
8,CCUUACG,-0.818
9,CAUAAGG,0.335
10,GAGAAGA,1.22
11,UUCGUUG,-0.162
12,AUGGAGU,2.63
13,CGACCUG,-0.571
14,UGGGAAA,2.58
15,GGAGGCU,1.41
16,GGGAAAA,3.4
17,GGGUGCA,2.74
18,UGCGGGU,2.92
19,AAGAAGG,3.54
20,CGUGGGA,2.33
21,AGCAUGA,-0.119
22,UCCAUUA,-0.75
23,CUCAAAU,-0.698
24,GUGUCCA,-0.457
25,UGGGGGA,3.71
26,CGAAGCU,-0.691

row,Sequence,RNAcompete 7-mer binding Z-score
1,CGGGUGU,2.14
2,UAGGGCG,2.22
3,AGUGGAA,3.24
4,UCGCGUA,-0.532
5,GAAAGGU,4.51
6,CGGUUGA,1.01
7,CCCGCUC,-0.552
8,GACCAUU,-0.915
9,UUUUAUC,-0.873
10,UGAGGCU,0.3
11,UGUUAUC,-0.457
12,GAUGGUG,3.27
13,GGGCGGG,3.66
14,UGUAGAG,0.923
15,UUGGUUC,-0.344
16,GAGGGUA,3.95
17,UUGGGGC,1.95
18,CAAUGUC,-0.75
19,GAGGGGC,2.44
20,AACGGAC,0.413
21,AAGACUC,-0.561
22,CUGGCGG,0.508
23,AUCUUAU,-0.863
24,UGACUCC,-0.652
25,ACGCUCU,-0.688
26,GAUCAGA,0.316

row,Sequence,RNAcompete 7-mer binding Z-score
1,CAGCGUC,-0.623
2,GCGGGAG,2.86
3,GGGGGCU,2.22
4,GGGGGGG,3.4
5,UGUACAU,-0.422
6,AUGAGGG,3.84
7,GGCCGAG,0.462
8,GAGCUGG,1.88
9,GAAGGUC,1.25
10,UAACUGA,-0.295
11,AAAGGUU,3.12
12,CCGGAGC,0.0625
13,UGGACGG,3.09
14,UCCGGCG,-0.275
15,UUACGCA,-0.584
16,GGAUGUG,3.43
17,GGUGGUG,3.56
18,GAAGGCU,0.621
19,AUUCCUA,-0.756
20,GCAGGGC,1.35
21,AAUAGGG,3.28
22,UGGGGAA,3.66
23,UGGGUGC,2.92
24,GGGCAGG,3.39
25,AUCCCGG,-0.513
26,AGGGUUU,2.56

row,Sequence,RNAcompete 7-mer binding Z-score
1,GAGGGGU,3.59
2,AUCCUAC,-0.87
3,AUGUGGA,2.27
4,UAUGGGG,3.4
5,CUACAGA,-0.636
6,GCGAGGA,1.93
7,CACGCGC,-0.366
8,CAGGGGU,3.01
9,UGGGAGG,4.4
10,GGCCUAU,-0.565
11,GGGAGUA,2.53
12,ACGGGUU,2.65
13,CACGGGU,1.99
14,CGUCUGC,-0.759
15,UCGUCAA,-0.594
16,GUAGGAG,3.43
17,UGGUGAG,2.98
18,AGGGUGU,3.11
19,UGGGUGA,3.38
20,CCUGAGG,0.339
21,GAUGGAC,1.78
22,UUGGGUA,2.33
23,GGGGAAG,4.31
24,AACGGUG,1.56
25,GACGGGG,3.13
26,GGGGUAG,4.61

row,Sequence,RNAcompete 7-mer binding Z-score
1,GUUUCGA,-0.396
2,GGGGUAA,4.14
3,GUUGCGU,0.257
4,AAUGCCC,-0.613
5,AAGCAUG,-0.035
6,GGAAUGU,1.94
7,AACGGGA,3.45
8,UCUUGAA,-0.785
9,UAAGGCA,0.888
10,AGGUAUG,2.16
11,GUGUAAA,0.618
12,GUGGGUC,2.36
13,GUGGUGC,1.76
14,UUUCGUC,-0.811
15,AAGGGGG,4.31
16,GACCGGC,-0.532
17,AUGGAUG,3.28
18,ACGACAC,-0.496
19,CAGGAGA,1.93
20,AGGCAGG,1.8
21,CAGUGGA,1.38
22,CAAAAGG,0.888
23,CGGAAAG,1.84
24,GUUCUAA,-0.552
25,GGCAGUC,0.28
26,AGUACAA,-0.158

row,Sequence,RNAcompete 7-mer binding Z-score
1,AUUUUCG,-0.87
2,UAUAGGG,2.69
3,CUACAAC,-0.668
4,UUGCAGA,-0.171
5,AGAUGCG,0.111
6,AGUGCCG,-0.11
7,AGGGGGC,1.83
8,CAGGGAA,2.96
9,AUGGGAU,3.45
10,AGUCAGU,0.0105
11,GCAAGGG,3.46
12,CCUAAGG,-0.344
13,GAGGUGA,2.56
14,AUAGGGG,3.9
15,CUGAAGG,1.22
16,CGCCAUA,-0.594
17,ACGGGGA,3.04
18,AACCGGC,-0.6
19,AAGGCCA,-0.00896
20,AUCCGAU,-0.717
21,UGUAGGU,1.75
22,AGGUACG,0.751
23,CACUAGC,-0.633
24,GUAGGAC,1.4
25,GGAUGAG,3.4
26,UAUACGU,-0.357

row,Sequence,RNAcompete 7-mer binding Z-score
1,GGGUUAG,4.38
2,UUCCGGC,-0.649
3,GAAGGUU,2.87
4,UCGGGGU,2.07
5,UUCGUAA,-0.802
6,GCAAGGU,1.94
7,UCCAACU,-0.85
8,GAAGGUG,4.59
9,UGGAAAG,2.84
10,CAGGGUG,3.21
11,CUGCUAU,-0.691
12,AGUAUUC,-0.493
13,UGAAAAG,0.381
14,UGGAACG,2.13
15,GCGGGUG,3.17
16,GGGGGAG,3.22
17,AGACAGG,1.59
18,GGAUGGU,3.9
19,AGCUCUA,-0.629
20,ACUAGGA,0.719
21,UCGGUGU,0.524
22,AAGUGGA,3.31
23,CGGGUUG,2.79
24,GUCCGGU,0.082
25,GGGGAUG,4.52
26,UGGGGUA,3.56

row,Sequence,RNAcompete 7-mer binding Z-score
1,CUCAAUA,-0.802
2,UGUGGGC,2.06
3,UGCGACA,-0.145
4,AGGAGUG,2.91
5,GGAGGUG,3.72
6,GGGAACA,2.67
7,UUUAGGG,1.65
8,AGUGGAU,2.35
9,CGCCUAA,-0.694
10,GGAUGGC,2.58
11,GAACCAG,-0.0934
12,UAGUUAA,-0.373
13,UCUAAGG,-0.00896
14,AUGGAGG,4.22
15,CCGGGGU,2.08
16,ACCCACU,-0.675
17,AGGGGAC,2.18
